Experimental data published in PubChem BioAssay (NCATS).
Inconclusive results are not listed. Calls of active or inactive are those of the source. Calls follow the shape of the dose curve; as a rule, active = well fitted curve in the direction sought with a large enough effect; inconclusive = small, poorly fitted or top-dose-only effect, or another doubt; inactive = no such curve, though single readings can be large; an effect the other way counts as inactive or inconclusive.

What was measured:
[1] = Confirmation and Secondary Assay for Modulators of Hemoglobin Beta Chain Splicing at IVS2 705 locus (AID 930); conditions: HeLa EGFP-705 splicing reporter, GFP fluorescence, 48 h; series mostly up to 46.1 µM;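 also: HeLa cells stably expressing the EGFP-705 splicing reporter; GFP fluorescence per well restored by corrected splicing of the IVS2-705 intron in EGFP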
Procedure, shortened: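 Secondary splice-site specificity test uses HeLa expressing CMV-driven EGFP interrupted by IVS2-705; cells were treated 2 days at 37C with 500 nM antisense PNA as positive control.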

[2] = Cell Viability - LYMP2-001 (AID 921); conditions: LYMP2-001 lymphoblastoid cell viability; series mostly up to 92.2 µM; also: nearly all actives have a fitted effect of over 70% in size
Procedure, shortened: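 Human lymphoblastoid cells (Coriell), 2500 per well, were preincubated 5 hr at 37 C, then exposed to compounds in complete medium for 24 hr at 37 C. Cellular ATP was read by CellTiter-Glo luminescence; AC50 from Hill fits of concentration-response data.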

[3] = MultiTox-Fluor Cytotoxicity Assay - LYMP1-001 - Dead Cells (AID 946); conditions: LYMP1-001 lymphoblastoid cells, dead-cell protease fluorescence; series mostly up to 92.2 µM
Procedure, shortened: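 Seed 2500 LYMP1-001 cells/well, incubate 5 hr at 37 C; add compound, 16 hr at 37 C; add MultiTox-Fluor reagent, 60 min RT; read dead-cell fluorescence Ex/Em=485/520. Normalize to DMSO and 15 uM tetraoctylammonium bromide.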

[4] = MultiTox-Fluor Cytotoxicity Assay - LYMP1-002 - Live Cells (AID 955); conditions: LYMP1-002 lymphoblastoid live-cell protease fluorescence viability; series mostly up to 46.1 µM;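 also: cells exposed to compound for 16 hours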
Procedure, shortened: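 In this qHTS viability format, lymphoblastoid cells (LYMP1-002, human) received compound for 16 hr at 37 C. Fluorogenic GF-AFC cleavage by viable cells was detected at 405/510 nm after 1 h at room temperature.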

[5] = MultiTox-Fluor Cytotoxicity Assay - LYMP1-002 - Dead Cells (AID 960); conditions: LYMP1-002 lymphoblastoid cells, dead-cell protease fluorescence; series mostly up to 46.1 µM; also: nearly all actives have a fitted effect of over 60% in size
Procedure, shortened: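 Concentration-dependent increases in membrane-leaked protease activity are quantified in LYMP1-002 cells after 16 hr treatment; values are normalized against DMSO and tetraoctylammonium bromide (15 uM) controls and AC50 derived by Hill modeling.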

[6] = MultiTox-Fluor Cytotoxicity Assay - LYMP1-003 - Dead Cells (AID 961); conditions: LYMP1-003 lymphoblastoid cells, dead-cell protease fluorescence; series mostly up to 92.2 µM; also: nearly all actives have a fitted effect of over 70% in size
Procedure, shortened: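 LYMP1-003 lymphoblastoid, 2500 cells/well, 5 hr settle then 16 hr cpd at 37 C; MultiTox-Fluor reagent 60 min RT; Ex/Em 485/520 dead-cell signal; norm. DMSO = 0%, 15 uM tetraoctylammonium bromide = 100%; Hill AC50.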

[7] = Cell Viability - LYMP2-003 (AID 965); conditions: LYMP2-003 lymphoblastoid cell viability; series mostly up to 92.2 µM;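 also: cells exposed to compounds for 24 h before reading; nearly all actives have a fitted effect of over 50% in size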
Procedure, shortened: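 Human lymphoblastoid cells (2500/well) were pre-incubated 5 hr at 37 C, then exposed to compounds over a concentration range for 24 hr at 37 C. Intracellular ATP was read by CellTiter-Glo luminescence; AC50 came from Hill-equation fits.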

[8] = Cell Viability - LYMP2-005 (AID 967); conditions: LYMP2-005 lymphoblastoid cell viability; series mostly up to 92.2 µM
Procedure, shortened: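 CellTiter-Glo luminescence (cellular ATP) read-out; LYMP2-005 lymphoblastoid cells, 2500/well, 5 h pre-incubation, then 24 h compound exposure at 37 C in complete medium. Tetraoctylammonium bromide positive control; AC50 by standard Hill fit.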

[9] = MultiTox-Fluor Cytotoxicity Assay - LYMP1-001 - Live Cells (AID 947); conditions: LYMP1-001 lymphoblastoid cells, live-cell protease fluorescence viability; series mostly up to 92.2 µM
[10] = MultiTox-Fluor Cytotoxicity Assay - LYMP1-003 - Live Cells (AID 962); conditions: LYMP1-003 lymphoblastoid cells, MultiTox-Fluor live-cell protease fluorescence; series mostly up to 92.2 µM;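 also: cells exposed to compound for 16 hours at 37 °C; cytotoxic hits lower the live-cell protease signal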
Procedure, shortened: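 Human lymphoblastoid line LYMP1-003 in complete culture medium, treated 16 hr with titrated compounds. Viable cells quantified via cell-permeant GF-AFC substrate fluorescence; AC50 derived by Hill fitting.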

[11] = Cell Viability - LYMP1-003 - Assay at 24 hr (AID 963); conditions: LYMP1-003 lymphoblastoid cell viability; series mostly up to 92.2 µM
Procedure, shortened: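 The lymphoblastoid line was treated with titrated compounds for 24 hours, and viable cell number estimated from luciferase-based ATP luminescence.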

[12] = Cell Viability - LYMP1-003 - Assay at 40 hr (AID 964); conditions: LYMP1-003 lymphoblastoid viability; series mostly up to 92.2 µM; also: nearly all actives have a fitted effect of over 60% in size
Procedure, shortened: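 Acute toxicity is scored as a concentration-dependent loss of intracellular ATP in LYMP1-003 cells (2500/well, complete medium) after 40 hr at 37 C, measured by CellTiter-Glo luminescence; AC50 values derive from standard Hill modelling.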

[13] = Cell Viability - LYMP2-004 (AID 966); conditions: LYMP2-004 lymphoblastoid cell viability, qHTS; series mostly up to 92.2 µM; also: nearly all actives have a fitted effect of over 65% in size
Procedure, shortened: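 Viable-cell number estimated from ATP luminescence (CellTiter-Glo) in 2500 human lymphoblastoid cells/well after 24 hr at 37 C with compound. AC50 fitted to the standard Hill equation.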

Measured: Potency

O=c1cc(-c2ccccc2)oc2c(O)c(O)ccc12
inactive: [1]

O=C1CN(/N=C/c2ccc([N+](=O)[O-])o2)C(=O)N1
inactive: [2] | [1] | [3] | [4] | [5] | [6] | [7] | [8]

Nc1cc(-c2ccncc2)c[nH]c1=O
inactive: [1]

NCCO
inactive: [2] | [3] | [9] | [4] | [5] | [6] | [10] | [11] | [12] | [7] | [13] | [8]

CC1(C)S[C@@H]2[C@H](NC(=O)[C@H](N)c3ccccc3)C(=O)N2[C@H]1C(=O)O
inactive: [2] | [3] | [9] | [4] | [5] | [6] | [10] | [11] | [12] | [7] | [13] | [8]

Nc1nc2ccc([N+](=O)[O-])cc2s1
inactive: [2] | [3] | [9] | [4] | [5] | [6] | [10] | [11] | [12] | [7] | [13]

Nc1ccc(O)c(C(=O)O)c1
inactive: [2] | [3] | [9] | [4] | [5] | [6] | [10] | [11] | [12] | [7] | [13] | [8]

c1ccc2sc(SSc3nc4ccccc4s3)nc2c1
inactive: [2] | [3] | [9] | [4] | [5] | [6] | [10] | [11] | [12] | [7] | [13] | [8]

CN1CCC[C@H]1c1cccnc1
inactive: [2] | [3] | [9] | [4] | [5] | [6] | [10] | [11] | [12] | [7] | [13] | [8]
